ADAM10 inh = inhibits human ADAM10 | O14672 | recombinant ADAM10, EDANS/DABCYL FRET peptide cleavage, 3 h | inhibition, % at 7 µM | 370,000 compounds, 0.62% hits | AID 720582;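 active means inhibition above a per-campaign cutoff equal to the mean of compounds falling between control-based bounds plus 3 SD, cut at about 20% in these data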
Target sequence (O14672 214-748 limits assumed): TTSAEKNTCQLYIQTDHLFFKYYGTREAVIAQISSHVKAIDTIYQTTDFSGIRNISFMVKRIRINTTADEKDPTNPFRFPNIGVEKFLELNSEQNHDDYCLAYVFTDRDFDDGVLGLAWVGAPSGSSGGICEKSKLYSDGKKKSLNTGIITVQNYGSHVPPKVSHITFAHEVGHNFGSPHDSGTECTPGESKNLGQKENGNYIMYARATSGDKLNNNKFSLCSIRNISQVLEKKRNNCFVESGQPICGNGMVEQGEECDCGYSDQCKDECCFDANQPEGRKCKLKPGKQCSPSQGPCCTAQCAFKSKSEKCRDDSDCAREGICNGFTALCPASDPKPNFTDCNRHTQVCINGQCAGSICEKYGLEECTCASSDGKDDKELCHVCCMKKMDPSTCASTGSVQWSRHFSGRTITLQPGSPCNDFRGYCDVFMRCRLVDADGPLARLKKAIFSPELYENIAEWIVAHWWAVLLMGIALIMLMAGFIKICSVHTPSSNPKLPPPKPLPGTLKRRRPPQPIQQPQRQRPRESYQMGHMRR
ADAM17 inh = inhibits human ADAM17; P78536; recombinant ADAM17, EDANS/DABCYL FRET peptide cleavage; inhibition, % at 6.95 µM; 370,000 compounds, 0.83% hits;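 active means inhibition above the mean of compounds lying between control limits plus 3 SD, set per campaign, cut at about 8.5% in these data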
AHR act = activators of human aryl hydrocarbon receptor; P35869; AHR-responsive luciferase reporter cells, luminescence; activation, % at 5 µM; 320,000 compounds, 2.5% hits; AID 2796; in the data active means activation above about 47%
NR3A LBD binder = modulators (binders) of human NR3A ligand-binding domain; Tm shift relative to glycine control, % at 25 µM; 340,000 compounds, 2.5% hits; AID 1259313; NR3A LBD differential scanning fluorimetry, Tm shift; 0% = protein alone, 100% = glycine-bound protein;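 active means melting temperature shift of at least 10% of the positive control shift, at one fixed dose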
rCAG binder = binds r(CAG) RNA repeats; r(CAG) RNA repeat, TO-PRO-1 dye displacement fluorescence; 370,000 compounds, 1.3% hits; inhibition, % at 3 µM;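 active means inhibition above the plate cutoff, the mean of all test compounds on that plate plus 3 SD, cut at about 35% in these data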;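 further: higher means more dye released from RNA so lower well fluorescence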
proKLK7 act = activates the human kallikrein-7 zymogen; P49862; 370,000 compounds, 0.9% hits; activation, % at 7 µM; purified proKLK7, EDANS-DABCYL substrate fluorescence; 100% is mature enzyme control, 0% vehicle;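 active means activation above the mean of all tested compounds plus 3 SD, computed per campaign excluding outliers beyond control limits, cut at about 13% in these data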
rCAG binder conf = r(CAG) RNA repeat binding, confirmation | shares compounds with rCAG binder | TO-PRO-1 dye displacement fluorescence | inhibition, % at 3 µM | 4,300 compounds, 70% hits | AID 652065;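 active means inhibition above a per-plate cutoff, the mean inhibition of sample wells plus 3 SD, cut at about 35% in these data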;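 further: loss of TO-PRO-1 fluorescence as compound displaces dye from 1x1 AA loop RNA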
dCAG dye counter = DNA CAG dye complex inhibition counter-screen; shares compounds with rCAG binder; d(CAG) DNA oligo TO-PRO-1 dye displacement, fluorescence; inhibition, % at 3 µM; 4,300 compounds, 94% hits; AID 652068;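 active means inhibition above its plate's cutoff, the mean test-well inhibition plus 3 SD, cut at about 4.8% in these data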;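 further: hits displace the dye from DNA and so lower well fluorescence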
Hits are given with their value. Most compounds without a hit are left out; they make up all but 7% or so of the library.

How did O=C(Nc1ccc(F)cc1)Nc1ccc([N+](=O)[O-])cn1 do in these assays?
ADAM10 inh: inactive; ADAM17 inh: inactive; AHR act: inactive; NR3A LBD binder: inactive; rCAG binder: inactive; proKLK7 act: inactive

How did COc1cc(C=NNC(=O)c2ccccc2NS(=O)(=O)c2cccs2)cc(OC)c1O do in these assays?
ADAM10 inh: inactive; ADAM17 inh: inactive; AHR act: inactive; NR3A LBD binder: inactive; rCAG binder: 42; proKLK7 act: inactive; rCAG binder conf: 51; dCAG dye counter: 12

How did Cc1ccc(CN2CCSCC2)cc1 do in these assays?
ADAM10 inh: inactive; ADAM17 inh: inactive; AHR act: inactive; NR3A LBD binder: inactive; rCAG binder: inactive; proKLK7 act: inactive

What do the screens show for `CCn1nc(NS(=O)(=O)c2ccc(NC(C)=O)cc2)c2cc3cccc(C)c3nc21`?
ADAM10 inh: inactive; ADAM17 inh: inactive; AHR act: inactive; NR3A LBD binder: inactive; rCAG binder: 39.0; proKLK7 act: inactive; rCAG binder conf: inactive; dCAG dye counter: inactive

Results for O=C(N/N=C/c1ccc(N2CCOCC2)c([N+](=O)[O-])c1)c1ccc(F)cc1 ?
ADAM10 inh: inactive; ADAM17 inh: inactive; AHR act: inactive; NR3A LBD binder: inactive; rCAG binder: inactive; proKLK7 act: inactive

What do the screens show for `COc1ccc(Nc2nc3ccccc3nc2NS(=O)(=O)c2ccc(NC(C)=O)cc2)cc1`?
ADAM10 inh: inactive; ADAM17 inh: inactive; AHR act: inactive; NR3A LBD binder: 11.7; rCAG binder: 80.0; proKLK7 act: inactive; rCAG binder conf: 60.3; dCAG dye counter: 20.7

Results for CC(C)(C)c1ccc(S(=O)(=O)NC(=O)C2(C)CCN2C(=O)CC2CCCC2)cc1 (stereo not given) ?
ADAM10 inh: inactive; ADAM17 inh: inactive; rCAG binder: 37; proKLK7 act: inactive; rCAG binder conf: inactive; dCAG dye counter: inactive

What do the screens show for `COc1cc(/C=C2\SC(=O)N(c3cccc(Cl)c3)C2=O)cc([N+](=O)[O-])c1O`?
ADAM10 inh: inactive; ADAM17 inh: inactive; NR3A LBD binder: inactive; rCAG binder: 37; proKLK7 act: inactive; rCAG binder conf: 85; dCAG dye counter: 44

Results for Cc1ccc(OC2CCN(C(=O)[C@@H](Cc3ccccc3)NC(=O)[C@H]3O[C@@H](n4ccc(=O)[nH]c4=O)[C@H](O)[C@@H]3O)CC2)cc1 ?
ADAM10 inh: inactive; ADAM17 inh: inactive; rCAG binder: inactive; proKLK7 act: inactive

What do the screens show for `O=C(CC1SC(=O)N(c2ccccc2)C1=O)Nc1ccc(Cl)cc1` (stereo not given)?
ADAM10 inh: inactive; ADAM17 inh: inactive; AHR act: inactive; NR3A LBD binder: 22.1; rCAG binder: 43.3; proKLK7 act: inactive; rCAG binder conf: inactive; dCAG dye counter: 6.6

What do the screens show for `O=C(COc1ccc2c(c1)oc(=O)c1ccccc12)N[C@@H](Cc1c[nH]c2ccccc12)C(=O)O`?
ADAM10 inh: inactive; ADAM17 inh: inactive; AHR act: inactive; NR3A LBD binder: inactive; rCAG binder: 51; proKLK7 act: inactive; rCAG binder conf: 54; dCAG dye counter: 18

How did CC(C)C(=O)N[C@H]1[C@H](O)CCC[C@@]12C(=O)N(Cc1ccccc1)c1ccccc12 do in these assays?
ADAM10 inh: inactive; ADAM17 inh: inactive; rCAG binder: inactive; proKLK7 act: inactive

How did Cc1cccc(C2=NN(c3ccccc3)[C@@H](C(=O)N3CCOC3=O)[C@@H]2c2ccccc2)c1 do in these assays?
ADAM10 inh: inactive; ADAM17 inh: inactive; NR3A LBD binder: inactive; rCAG binder: inactive; proKLK7 act: inactive

What do the screens show for `Cc1cccc(-c2n[nH]c(=S)n2/N=C/C=C/c2ccco2)c1`?
ADAM10 inh: inactive; ADAM17 inh: inactive; AHR act: inactive; NR3A LBD binder: inactive; rCAG binder: 42.6; proKLK7 act: inactive; rCAG binder conf: inactive; dCAG dye counter: 12.5

Screening results: PubChem, several laboratories
